Experimental data taken from ChEMBL document CHEMBL4513146, “CO-ADD screening of Karazin Kharkiv National University (Ukraine) compounds”.
Potency and affinity values are given separately.

Tests used:
Staphylococcus aureus = settings: Concentration 32 ug.mL-1;; ASSAY_TEST Inhibition of Bacterial Growth; detection method Absorption (OD600); MEDIA CAMHB; plate type 384well; NBS; CORNING #3640; time 18 hr
Escherichia coli = settings: Concentration 32 ug.mL-1;; ASSAY_TEST Inhibition of Bacterial Growth; detection method Absorption (OD600); MEDIA CAMHB; plate type 384well; NBS; CORNING #3640; time 18 hr

SMILES	Inhibition (Staphylococcus aureus)	Inhibition (Escherichia coli)
CCOc1ccc(NC(=O)Cn2nc3ccc(-c4ccc(C)c(C)c4)nn3c2=O)cc1	3.86%	-6.73%
Cc1ccc(F)cc1NC(=O)CSc1nc2ccccc2n2c(C)nnc12	2.37%	1.62%
CCc1nnc2c(S(=O)(=O)N(Cc3cc(F)cc(F)c3)c3ccc(C)cc3)cccn12	10.46%	-5.17%
Cc1ccc(NC(=O)Cn2nc3c(N4CCOCC4)nccn3c2=O)cc1F	9.97%	2.81%
Cc1ccc(C(=O)CSc2nnc3c(=O)n(-c4ccc(F)cc4)ccn23)c(C)c1	7.85%	-6%
COc1ccc(NC(=O)Cn2nc3c4cc(-c5ccc(C)c(C)c5)nn4ccn3c2=O)cc1OC	7.31%	-0.24%
COc1cccc(NC(=O)Cn2nc3c(Sc4ccccc4)nccn3c2=O)c1	6.76%	0.48%
CC(C)CCn1c(=O)c2sccc2n2c(=O)n(CC(=O)N3CCC(Cc4ccccc4)CC3)nc12	-19.02%	-15.19%
Cc1ccc(NC(=O)Cn2nc3c(Oc4cccc(C)c4C)nccn3c2=O)c(Br)c1	0.42%	-4.42%
CCc1ccccc1NC(=O)Cn1nc2cc(C)nc(Nc3ccc(F)c(C)c3)n2c1=O	-15.94%	-1.7%
COc1ccc(NC(=O)Cn2nc3cc(C)nc(Nc4ccc(F)cc4)n3c2=O)cc1F	9.09%	-0.97%
COc1ccc(CCn2c(=O)c3sccc3n3c(=O)n(Cc4ccccc4Cl)nc23)cc1OC	1.03%	-4.64%
COc1cccc(CN(c2ccc(C(C)C)cc2)S(=O)(=O)c2cccn3cnnc23)c1	7.94%	-1.44%
Cc1cc(C)cc(Nc2nc(C)cc3nn(CC(=O)Nc4ccc(C)c(F)c4)c(=O)n23)c1	9.64%	-0.61%
COc1ccc(NC(=O)Cn2nc3c(SC4CCCCC4)nccn3c2=O)cc1	-2.9%	-3.75%
CCc1ccccc1NC(=O)Cn1nc2c(Sc3ccccc3CC)nccn2c1=O	13.37%	-2.13%
O=S(=O)(c1ccc2nncn2c1)N(Cc1cc(F)cc(F)c1)c1cccc(F)c1	5.24%	-5.68%

SMILES	Inhibition (Staphylococcus aureus)	Inhibition (Escherichia coli)
CCOc1ccccc1CNC(=O)CCc1nnc2ccc(-c3ccc(C)cc3)nn12	9.96%	-0.64%
O=S(=O)(c1ccc2nncn2c1)N(Cc1ccccc1F)c1ccc2c(c1)OCO2	12.13%	-4.11%
COc1ccc(-c2cc3c4nnc(CCC(=O)N5CCN(c6ccccc6F)CC5)n4ccn3n2)cc1	13.19%	1.66%
CCOc1ccc(-n2ccn3c(SCC(=O)Nc4ccc(F)cc4F)nnc3c2=O)cc1	5.96%	2.93%
Cc1ccc(C)c(NC(=O)Cn2nc3ccc(-c4ccc(C)c(C)c4)nn3c2=O)c1	-1.85%	-17.07%
COc1ccc(-c2cc3c4nnc(CCC(=O)NCc5cccs5)n4ccn3n2)cc1	11.44%	4.51%
CC(C)c1ccc(NC(=O)Cn2nc3ccc(SCc4ccc(Cl)cc4)nn3c2=O)cc1	4.11%	-6.33%
O=C(Cn1nc2nc(Nc3ccc(F)cc3)ccn2c1=O)N1CCCC1	-4.71%	-12.03%
O=c1n(Cc2c(F)cccc2Cl)nc2ccc(-c3ccccc3)nn12	7.33%	0.7%
O=C(Cn1nc2c(Oc3ccccc3)nccn2c1=O)Nc1ccc(Br)cc1F	-5.68%	-11.64%
Cc1nnc2ccc(S(=O)(=O)N(Cc3ccc(F)cc3)c3cc(F)cc(F)c3)cn12	4.18%	-6.59%
Cc1nnc2ccc(S(=O)(=O)N(Cc3cccc(Cl)c3)c3ccc(F)cc3)cn12	3.62%	-8.44%
COc1cccc(-n2ccn3c(SCC(=O)Nc4ccc(C(C)C)cc4)nnc3c2=O)c1	0.38%	-24.97%
Cc1ccc(F)cc1NC(=O)CSc1nc2ccccc2n2c(C(C)C)nnc12	9.29%	-3.01%
Cc1ccc(-c2nnc3c(=O)n(CC(=O)Nc4cc(C)cc(C)c4)c4ccccc4n23)cc1	10.86%	0.18%
O=S(=O)(Nc1ccc2c(c1)OCCO2)c1ccc2nncn2c1	11.97%	-4.23%
